Assay outcomes deposited in PubChem by several laboratories.
DUSP3 inh – blocks human VHR1 dual specificity phosphatase; recombinant VHR phosphatase, pNPP absorbance; inhibition, % at 13.3 µM; 290,000 compounds, 0.52% hits; AID 1654; in the data active = inhibition above about 50%
RecA splice inh – blocks M. tuberculosis RecA intein splicing; P9WHJ3; inhibition, % (concentration not given with the values); 290,000 compounds, 0.75% hits; cell-free RecA intein splicing, fluorescence; AID 2221; in the data active = inhibition above about 30%
Target sequence (P9WHJ3 whole entry, looked up, canonical isoform): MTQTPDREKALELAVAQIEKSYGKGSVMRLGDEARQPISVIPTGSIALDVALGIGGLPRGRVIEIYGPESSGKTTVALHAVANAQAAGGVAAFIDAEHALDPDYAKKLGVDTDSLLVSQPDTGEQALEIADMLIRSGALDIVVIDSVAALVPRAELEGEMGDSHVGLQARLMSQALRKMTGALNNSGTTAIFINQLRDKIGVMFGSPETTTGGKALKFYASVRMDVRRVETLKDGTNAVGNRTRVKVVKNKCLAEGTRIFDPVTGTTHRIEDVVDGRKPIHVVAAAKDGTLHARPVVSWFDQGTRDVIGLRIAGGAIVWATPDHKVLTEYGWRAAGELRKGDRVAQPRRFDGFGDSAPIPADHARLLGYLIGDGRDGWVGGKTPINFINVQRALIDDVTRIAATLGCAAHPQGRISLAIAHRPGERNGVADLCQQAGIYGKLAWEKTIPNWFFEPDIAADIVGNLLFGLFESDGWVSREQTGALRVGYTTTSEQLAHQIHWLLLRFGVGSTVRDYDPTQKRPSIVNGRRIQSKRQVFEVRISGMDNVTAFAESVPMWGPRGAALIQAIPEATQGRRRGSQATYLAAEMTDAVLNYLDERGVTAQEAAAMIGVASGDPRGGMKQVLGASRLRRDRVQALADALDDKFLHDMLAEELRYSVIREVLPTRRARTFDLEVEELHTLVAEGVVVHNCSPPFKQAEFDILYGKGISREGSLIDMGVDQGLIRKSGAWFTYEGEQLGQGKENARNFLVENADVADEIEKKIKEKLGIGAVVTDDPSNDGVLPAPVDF
PriA SSB inh – blocks PriA binding to SSB C-terminal tail; AlphaScreen SSBct-PriA binding, biotinylated peptide; inhibition, % at 33 µM; 430,000 compounds, 0.6% hits; AID 1272365; in the data active = inhibition mostly above about 37%, no sharp cut-off; inactive = mostly below about 20%
3CLpro inhibitor – SARS-CoV 3CLpro protease inhibition. P0C6X7. recombinant SARS-CoV 3CLpro, quenched FRET peptide cleavage. AID 1706. inhibition, % at 6 µM. 290,000 compounds, 0.14% hits; in the data active = inhibition above about 12%
CCHFV vOTU inh – CCHFV vOTU protease inhibition. Pep-AMC fluorescence. inhibition, % at 11.5 µM. 370,000 compounds, 0.55% hits; in the data active = inhibition above about 30%
Hits are given with their value; . = inactive; / = no result shown; + = active, no number. This is a sample that favours compounds with a hit; in the whole collection about 1.7% have one here.

SMILES	DUSP3 inh	RecA splice inh	PriA SSB inh	3CLpro inhibitor	CCHFV vOTU inh
COc1ccc(-c2onc(C)c2-c2ccc(Cl)cc2)c(O)c1	/	/	.	/	/
OCC[n+]1c2ccccc2nc2ccc(N3CCOCC3)cc21	.	31.0	.	.	.
CC(C)(C)c1ccc(C(=O)N2CCN(c3ccc(-c4cccnc4)nn3)CC2)cc1	/	/	.	/	/
CCCN1CCCc2cc(CCNS(=O)(=O)c3ccc(C)c(C)c3)ccc21	/	/	61	/	/
O=C(ONc1ccc(N=NC(=O)c2ccccc2O)cc1)c1ccccc1	52.1	.	.	.	.
O=C1/C(=C/c2ccc([N+](=O)[O-])cc2)Oc2cc(O)ccc21	57	.	.	.	.
Cn1ccnc1S(=O)(=O)C1CCN(C(=O)c2ccc(OC(F)(F)F)cc2)CC1	/	/	.	/	/
Cc1cc(C)c(OCC(=O)Nc2nc(-c3ccccn3)cs2)c(C)c1	.	.	.	.	.
Cc1ccc(C)c(N2CCN(C(=O)c3ccc(Cn4c(=O)[nH]c5ccccc5c4=O)cc3)CC2)c1	51	.	.	.	.
Cc1cc(NC(=O)CSc2ccccn2)cc(NC(=O)CSc2ccccn2)c1	54	.	.	.	.
Cc1ccc(-c2nn(-c3ccccc3)cc2CO)cc1	.	.	.	.	.
Clc1ccc(CSc2nnc(-c3ccccn3)n2Cc2ccco2)c(Cl)c1	.	.	49	.	.
O=C(Nc1ccccc1Sc1ccccc1)c1ccccc1	.	/	.	.	.
CCc1nnc(NN=Cc2ccc(N3CCC(C)CC3)c([N+](=O)[O-])c2)n1N	/	/	.	/	/
O=C(Cc1cc(=O)[nH]c(SCc2cccc(Cl)c2)n1)NCCC1=CCCCC1	/	/	40	/	/
O=C1OC2(CCN(C(=O)c3ccc(OC(F)(F)F)cc3)CC2)c2ccccc21	/	/	.	/	/
COCC(=O)Nc1ccc(Nc2ccc(-n3cccn3)nn2)cc1	/	/	83	/	/
O=C1NC(c2ccccn2)Nc2sc3c(c21)CCC3 (centres undefined)	.	.	81.0	.	.
O=C(NCc1cc(C2CC2)n(C2CCCC2)n1)c1cccs1	/	/	.	/	/
CCCc1ccc(Oc2c(-c3ccc(O)c(C)c3O)n[nH]c2C)cc1	.	.	.	.	.
Cc1onc(-c2ccccc2)c1C(=O)NC(=S)NNC(=O)c1ccccc1O	.	.	64.1	.	.
O=C(NCC1(c2cccs2)CC1)C(=O)Nc1cccc(C(F)(F)F)c1	/	/	.	/	/
CCOC(=O)c1ccc(N2C(=O)c3n[nH]c(-c4ccco4)c3C2c2ccc([N+](=O)[O-])cc2)cc1 (centres undefined)	.	32	.	.	.
CCSc1nnc(-c2ccc(C)cc2)c2ccccc12	.	.	.	.	.
COc1ncc(NC(=O)c2cc(C)ccc2C)cn1	/	/	.	/	/
SMILES	DUSP3 inh	RecA splice inh	PriA SSB inh	3CLpro inhibitor	CCHFV vOTU inh
COc1cnc(-c2ccccn2)nc1Oc1ccc(Cl)cc1	.	.	52	.	.
O=C(NCC(c1cccs1)N1CCc2ccccc21)c1ccccc1[N+](=O)[O-] (centres undefined)	/	/	46.0	/	/
N#C/C(=C\c1ccccc1)C(=O)NC1CC1	53.0	.	.	.	.
COc1ccc(Br)cc1S(=O)(=O)NCCOC12CC3CC(CC(C3)C1)C2	/	/	.	/	/
O=C(CSc1ccc(-c2ccccn2)nn1)Nc1ccccc1Cl	/	/	65	/	/
CCCCCn1c(NS(=O)(=O)c2ccccc2)c(C(=O)OCC)c2nc3ccccc3nc21	/	/	69.6	/	/
CCOC(=O)c1cc(C)sc1NC(=O)CSC1=NCCS1	.	32	.	.	.
Cc1ccc(NC2CCCN(C(=O)CCN3CCOCC3)C2)cc1C (centres undefined)	53	.	.	.	.
O=C(c1ccccc1)c1ccc(OCCn2cnc3ccccc3c2=O)cc1	.	.	.	.	.
O=C(c1cc2cc(Cl)ccc2[nH]1)N1CCC(n2c(=O)[nH]c3ccccc3c2=O)CC1	/	/	.	/	/
CC(C)(C)NC(=O)Cn1nc(-c2ccco2)c2sc(N3CCCC3)nc2c1=O	/	/	.	/	/
Cc1ccc(S(=O)(=O)N=C2C=C(Nc3ccc(O)cc3)C(=O)c3ccccc32)cc1	/	/	64	/	/
Cc1cccc(NCc2ccc(O)c3ncccc23)c1C	.	.	60	.	.
O=C(CSc1nnc(-c2ccccn2)n1Cc1ccco1)c1ccc(-c2ccccc2)cc1	.	/	49	.	.
Cc1csc(CN2CCN(C(=O)c3ccc(C(C)(C)C)cc3)CC2)n1	/	/	.	/	/
O=C(c1ccco1)N1CCN(c2cnnc(N3CCCC3)c2)CC1	/	/	.	/	/
Cc1onc(-c2ccccc2Cl)c1C(=O)NCCN1Cc2ccccc2C1=O	.	.	47	.	.
O=C(CNC(=O)c1ccco1)Nc1nc(-c2ccccn2)cs1	/	/	96	/	/
O=C(Nc1nc(-c2ccccn2)cs1)c1ccco1	.	.	49	.	.
Cc1noc(C)c1C(=O)NCC#CCOc1ccccc1C(N)=O	/	/	.	/	/
CCCCc1ccc(C2C3=C(CC(C)(C)CC3=O)NC3=C2C(=O)c2ccccc23)cc1 (centres undefined)	.	.	.	.	.
O=C(Nc1ccc2c(c1)OCO2)N(CC(F)(F)F)C1CCOCC1	/	/	.	/	/
O=Cc1ccc(O)c2ncccc12	.	.	94	.	/
COc1ccc(N2CCN(CCCNC(=O)COc3ccc(F)cc3)CC2)cc1	/	/	/	/	.
O=S(=O)(O)c1ccc(O)c2ncccc12	/	/	99	/	/
SMILES	DUSP3 inh	RecA splice inh	PriA SSB inh	3CLpro inhibitor	CCHFV vOTU inh
COc1ccc(S(=O)(=O)NCc2ccc([C@@H](O)c3ccsc3)s2)cc1Cl	/	/	.	/	/
Cc1cc(C)nc(N2CCCC(C(=O)NC3CC3)C2)n1 (centres undefined)	53	.	.	.	.
Cn1nc([N+](=O)[O-])nc1Sc1cccc2cccnc12	.	.	78	.	.
COc1ccc(OC)c(-c2cc(C(=O)NCCc3nc(-c4ccco4)cn3C)n(C)n2)c1	/	/	35	/	/
CC1(C)CC(=O)C(C(O)c2cccc([N+](=O)[O-])c2)C(C)(C)N1 (centres undefined)	51	.	.	.	.
Cc1ccc(CN2C(=O)/C(=C3\SC(=S)N(CC4CCCO4)C3=O)c3ccccc32)cc1 (centres undefined)	/	/	.	/	/
Cc1ccc(-c2nc3ccc(C)cn3c2Cc2ccccc2C(F)(F)F)cc1	/	/	/	/	.
C=CCNC(=O)CSCc1ccc(Br)cc1	.	.	.	.	.
COc1ccc(OC)c(-c2cc(C(=O)NCc3cc(-c4ccco4)n(C)n3)n(C)n2)c1	/	/	.	/	/
Cc1nc(-c2ccc(S(=O)(=O)NCCC(O)C3CCOCC3)cc2)co1 (centres undefined)	/	/	.	/	/
O=c1cnnc(NN=Cc2ccccn2)[nH]1	/	/	71.0	/	/
CC(=O)Oc1ccc(C=NNS(=O)(=O)c2ccc(C)cc2)c(OC(C)=O)c1	/	/	.	/	/
CC(=O)N1CCN(c2nc3cc(C)cc(C)c3s2)CC1	/	/	.	/	/
COc1cccc(NCc2cc(=O)oc3cc(C)c(O)cc23)c1	52	.	.	.	.
